Shown are actives, neighbours in structure and some others; about 3.6% of the full set was active somewhere.
Nrf2 activator – activators of Nrf2 (ARE) signaling | AREc32 ARE-luciferase reporter (MCF7-derived line), luminescence, 24 h | Potency, µM (highest dose often 46.1 µM), for the others: top-dose activation, actives largely listed as activators | actives 0.31% (n = 410,000); also: % of control where 0% means no effect; nearly all actives have a fitted effect of over 65% in size
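Luciferase luminescence (Steady-Glo, 30 min at room temperature) served as the read-out of ARE activation in AREc32 cells treated with compounds for 24 hr at 37 deg C.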
HepG2 tox-1 – counter-screen for TGF-b inhibitors: cytotoxicity in HepG2 cells; actives 0.76% (n = 410,000); AID 588856; Potency, µM (highest dose often 46.1 µM), for the others: at the top dose activity change, negative = cytotoxicity, most hits filed as cytotoxic; HepG2 CAGA-GFP viability, ATP luminescence, 18 h
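CellTiter-Glo luminescence gave cytotoxicity after 18 hours at 37 degrees C. The cells were HepG2 CAGA-GFP in 1% FBS DMEM, stimulated with 500 pg/mL TGF-beta after compound addition. %Activity was normalised to no-cell wells (complete cell-killing) and DMSO (no toxicity), and curves were fitted and classified.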
TGFb SMAD3 inh – blocks TGF-b signaling. actives 1.2% (n = 410,000). Potency, µM (series often up to 46.1 µM), inactives show top-dose activity, negative = inhibition, actives largely listed as inhibitors. HepG2 CAGA-GFP TGF-b/SMAD3 reporter, GFP fluorescence, 18 h; TGF-beta stimulated, 500 pg/mL final; also: % is scaled to controls: 0 for no effect and ±100 for the full control effect; nearly all actives have a fitted effect of over 65% in size
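HEPG2 CAGA-GFP reporter cells (1000/well, DMEM with 1% FBS) received compounds, then recombinant TGF-beta at 500 pg/mL final for 18 hours at 37 degrees C. Per-cell GFP summed per well was normalised to unstimulated and stimulated DMSO controls before curve fitting.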
A549 viability – A549 cytotoxicity, counter-screen for Nrf2 inhibitors | A549 ARE-Fluc cells, CellTiter-Fluor viability, 18-24 h | Potency, µM (highest dose often 46 µM), for inactives: at the top dose activity change, negative = cytotoxicity, hits mostly inhibitors | actives 0.16% (n = 390,000) | AID 504648; also: % is scaled to controls: 0 for no effect and ±100 for the full control effect
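A549 ARE_Fluc cells in 5% FBS OPTI-MEM were exposed to compounds in concentration-response for 18-24 h at 37 deg C. Viability was read by CellTiter-Fluor fluorescence (Ex 405/Em 525) after 30 min, before the luciferase read.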
Nrf2 block – blocks Nrf2 signaling; AID 504444; Potency, µM (series often up to 46 µM), inactives show at the top dose activity change, negative = inhibition, hits mostly inhibitors; A549 ARE-Fluc reporter, luciferase luminescence, 18-24 h; actives 2.1% (n = 360,000); also: % is scaled to controls: 0 for no effect and ±100 for the full control effect; nearly all actives have a fitted effect of over 60% in size
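Two sequential reads on A549 ARE_Fluc cells exposed to compound for 18-24 h: a CellTiter-Fluor fluorescence read for viability, then a luciferase luminescence read for Nrf2/ARE activity.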
TGFb CAGA inh – TGF-b pathway inhibition, cherry-pick retest. shares compounds with TGFb SMAD3 inh. HepG2 CAGA-GFP TGF-b reporter, GFP fluorescence, 18 h; cells stimulated with TGF-beta, 500 pg/mL. Potency, µM (top dose mostly 46.1 µM), without a hit: top-dose activity, negative = inhibition, hits mostly inhibitors. actives 63% (n = 1,600). AID 720534; also: % is scaled to controls: 0 for no effect and ±100 for the full control effect; nearly all actives have a fitted effect of over 65% in size
HepG2 tox-2 – HepG2 cytotoxicity, TGF-b inhibitor counterscreen; shares compounds with TGFb SMAD3 inh; HepG2 CAGA-GFP viability, ATP luminescence, 18 h; cells stimulated with TGF-beta, 500 pg/mL; Potency, µM (top dose mostly 46.1 µM), for inactives: at the top dose activity, negative = cytotoxicity, actives largely listed as inhibitors; actives 27% (n = 1,600); also: % is scaled to controls: 0 for no effect and ±100 for the full control effect; nearly all actives have a fitted effect of over 70% in size
CCL64 TGFb inh – TGF-b inhibition, CCL64 orthogonal assay; shares compounds with TGFb SMAD3 inh; Potency, µM (top dose mostly 46.1 µM), without a hit: at the top dose activity, negative = inhibition, hits mostly inhibitors; actives 41% (n = 1,600); CCL64 CAGA-GFP reporter, TGF-b stimulated, GFP fluorescence, 18 h; also: nearly all actives have a fitted effect of over 65% in size
COP TGFb inh – validation of TGF-b inhibitors in HepG2 COP promoter reporter; Potency, µM (highest dose often 46.1 µM), inactives show top-dose activity, negative = inhibition, actives largely listed as inhibitors; AID 720537; HepG2 COP-GFP TGF-b reporter, GFP fluorescence, 18 h; cells stimulated by added recombinant TGF-beta; actives 3% (n = 1,600); shares compounds with TGFb SMAD3 inh; also: nearly all actives have a fitted effect of over 70% in size
Starred values were filed as active, the others as inactive; ? = inconclusive; . = no result shown; [ ] = another dose, or the depositor's remark. Calls follow the shape of the dose curve; as a rule, active = well fitted curve in the direction sought with a large enough effect; inconclusive = small, poorly fitted or top-dose-only effect, or another doubt; inactive = no such curve, though single readings can be large; an effect the other way counts as inactive or inconclusive. Potency is read from the fitted curve at half-maximal effect.

SMILES | Nrf2 activator | HepG2 tox-1 | TGFb SMAD3 inh | A549 viability | Nrf2 block | TGFb CAGA inh | HepG2 tox-2 | CCL64 TGFb inh | COP TGFb inh
Cc1ccc(-n2nnnc2Sc2ccc(S(=O)(=O)NCCN(C)C)cc2[N+](=O)[O-])cc1 | ? | 8.91µM* | 1.58µM* | 6.51µM* | 10.3µM* | 7.31µM* | 20.6µM* | 5.8µM* | ?
COc1ccc(NC(=O)Nc2cccc([N+](=O)[O-])c2)cc1Cl | 5.7% | -41.7% | ? | -7.4% | ? | . | . | . | .
O=C1C(Cl)=C(Nc2ccc3cn[nH]c3c2)C(=O)c2ccccc21 | -3.5% | 1.12µM* | 0.631µM* | ? | ? | 1.64µM* | 3.26µM* | 4.61µM* | 6.51µM*
COc1cccc2cc(-c3nnc(-c4ccc(Cl)cc4)o3)c(=O)oc12 | 9.0% | -7.8% | 0.7% | -8.5% | 5.0% | . | . | . | .
Cc1[nH]n(-c2ccccc2)c(=S)c1C=NCCCN=Cc1c(C)[nH]n(-c2ccccc2)c1=S | 13.7% | -39.8% | 0.562µM* | 0.0% | -3.6% | -4.4% | -2.7% | -18.3% | 7.5%
COC(=O)COc1ccc(Oc2nc(SC)nc(N(C)C)n2)nn1 | 0.4% | 3.3% | -6.3% | 0.7% | 4.0% | . | . | . | .
CCCCCCCCN1[C@@H](CC(=O)OC)c2ccc(/C=C/C(=O)OC)cc2S1(=O)=O | . | -12.0% | -8.8% | . | . | . | . | . | .
CCCCCCC[n+]1ccc(/C=C/c2c[nH]c3ccccc23)cc1 | . | -18.0% | 176.7% | . | . | . | . | . | .
O=C(Nc1cc(S(=O)(=O)N2CCCCC2)ccc1O)c1ccccc1NS(=O)(=O)c1ccc(F)cc1 | -0.6% | -31.8% | 17.8µM* | 2.3% | -7.5% | 16.4µM* | ? | ? | 74.1%
Cc1ccc(C(=O)Nc2cccc3[nH]c(C(F)(F)F)nc23)cc1 | 6.6% | -15.8% | 11.2µM* | -1.6% | ? | 14.6µM* | ? | ? | 53.8%
O=C(Nc1nc(-c2ccc(Cl)s2)cs1)c1ccncc1 | 18.3% | -15.3% | ? | -1.0% | ? | . | . | . | .
Cc1ccccc1NC(=O)c1cc(C(=O)c2cc(Cl)ccc2O)cn(-c2ccccc2C)c1=O | -0.1%[9.22 µM] | -35.0% | 7.08µM* | -12.5% | -17.7% | 16.4µM* | ? | 13µM* | 43.2%
Cc1occc1C(=O)NCc1ccc(C(=O)O)o1 | -0.8% | -23.6% | 0.1% | 3.9% | 8.3% | . | . | . | .
COc1ccccc1N1CCN(S(=O)(=O)c2c(C)sc3ncn(CC(=O)Nc4ccc(C)cc4Br)c(=O)c23)CC1 | 0.4% | 1.3% | 0.1% | 5.9% | 5.9%[9.27 µM] | . | . | . | .
CCc1ccc2[nH]c(=O)c(CN(CCN(C)C)C(=O)Nc3ccccc3)cc2c1 | 5.1% | -12.7% | 25.6% | 1.2% | 17.4% | . | . | . | .
CC(C)(C)OC(=O)N1CCC(NC(=O)c2[nH]cnc2C(=O)Nc2ccccc2)CC1 | -0.1% | 5.6% | 12.6µM* | -4.6% | -17.4% | ? | ? | ? | 22.3%
CN1CCC[C@H]1CCNc1ccc2c(=O)c3ccccc3n(C)c2c1 | 27.8% | -0.4% | 15.8µM* | 0.4% | 13.4% | ? | ? | 20.6µM* | 62.3%
O=C(Nc1cccc(-n2cnnn2)c1)c1cc(Cl)ccc1Cl | 8.7% | -27.4% | 15.8µM* | -4.3% | -15.5% | ? | ? | -6.5% | 30.3%
O=C(NCc1ccccc1)C1=C[C@H](c2ccc(C(F)(F)F)cc2)C[C@H](OCc2ccc(CO)cc2)O1 | 7.6% | -27.6% | ? | -4.2% | -1.7% | ? | -13.7% | ? | 8.5%
O=C(CN(CCc1ccccc1)S(=O)(=O)c1ccc(Cl)cc1)N/N=C/c1ccc2c(c1)OCO2 | -1.0% | 7.2% | ? | -3.5% | -8.0% | ? | -23.9% | 0.0% | -23.1%
COc1ccc(Nc2nc(-c3ccccc3)nc3ccccc23)cc1 | 1.2% | -33.2% | ? | -1.6% | 12.6% | ? | -25.4% | ? | 5.0%
CC(=O)N(c1ccccc1C)C1CCCC1 | 0.3% | 20.7% | -1.5% | 7.3% | -2.7% | . | . | . | .
Cc1cccc(NC(=O)c2ccc(F)c(S(=O)(=O)N3CCN(c4ccc(F)cc4)CC3)c2)c1 | -0.6% | -0.5% | -21.4% | -11.5% | . | . | . | . | .
CCSc1ccccc1C(=O)n1nnc2ccccc21 | 11.1% | -30.1% | 11.2µM* | 4.8% | . | 5.8µM* | ? | ? | 2.0%
Cc1cccc(/C=C(\c2nc3ccccc3[nH]2)S(=O)(=O)c2ccccc2)c1 | ? | -91.6% | 10µM* | ? | 23.1µM* | 4.61µM* | 4.61µM* | 5.8µM* | ?
CCCCCSc1nncc(=O)[nH]1 | -0.7% | -3.1% | 0.6% | 16.5% | ? | . | . | . | .
CC(C)(C)C(=O)Nc1ccc(S(=O)(=O)NC2=NCCCCC2)cc1 | -0.4% | 2.0% | 6.2% | -0.2% | -15.8% | . | . | . | .
CC1CCN(C(=O)c2[nH]cnc2C(=O)NCc2ccccc2)CC1 | 3.4% | 3.0% | ? | 5.7% | -0.6% | -7.2% | 3.8% | 1.0% | -2.0%
COc1ccc(-n2c(Cc3cccn3C)nnc2SCC(=O)Nc2ccc(F)cc2F)cc1 | -0.6% | -5.8% | 2.4% | -2.5% | ? | . | . | . | .
